Reference: PubChem BioAssay AID588726 (The Scripps Research Institute Molecular Screening Center, 2011)
Among all 360,000 compounds or so, about 8,200 (2.3%) were called active. The full list was thinned out, with actives kept by preference. A number with no mark means an inactive call. Cut-off read from the data, not from the text of the source: active = inhibition above about 27%; inactive = the rest.

Target: Fructose-bisphosphate aldolase (Mycobacterium tuberculosis (strain ATCC 25618 / H37Rv)) (UniProt P9WQA3)
Assay: M. tuberculosis aldolase activity blockers – biochemical, fluorescence, strain H37Rv, primary screen (AID 588726);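 note: 0% = vehicle and 100% = reference inhibitor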
Conditions: purified M. tuberculosis FBA, fluorescence read-out, at 1 µM, active compounds read high

Sequence of Fructose-bisphosphate aldolase (Mycobacterium tuberculosis (strain ATCC 25618 / H37Rv)) (P9WQA3 whole entry, looked up): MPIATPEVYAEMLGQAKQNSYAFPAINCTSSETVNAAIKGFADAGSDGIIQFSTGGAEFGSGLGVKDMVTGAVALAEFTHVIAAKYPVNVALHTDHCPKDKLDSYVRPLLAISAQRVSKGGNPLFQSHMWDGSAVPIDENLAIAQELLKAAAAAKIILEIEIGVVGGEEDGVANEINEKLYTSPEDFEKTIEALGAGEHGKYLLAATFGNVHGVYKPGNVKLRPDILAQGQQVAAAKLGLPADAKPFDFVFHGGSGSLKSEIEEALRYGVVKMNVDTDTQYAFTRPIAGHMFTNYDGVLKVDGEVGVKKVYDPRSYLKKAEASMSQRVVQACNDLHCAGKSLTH

Row | SMILES | inhibition
1 | CC(C)(C)C(=O)CSc1ccc(S(=O)(=O)N2CCCC2)cn1 | 1.92%
2 | CCOC(=O)COc1ccc(Cl)cc1C1NC(=O)NC(C)=C1C(C)=O (centres undefined) | 0.97%
3 | COc1ccc(Br)c2c1C(=O)CC2 | 2.69%
4 | CC(C)=CCc1c(O)c(CC=C(C)C)c2occ(-c3ccc(O)cc3)c(=O)c2c1O | -0.11%
5 | COC(=O)c1sc(-c2ccc(C(C)(C)C)cc2)cc1NC(=O)/C=C/C(=O)O | 1.9%
6 | C=CCn1c(=O)n(C)c2c(=O)n(C)c(=O)n(C)c21 | 1.89%
7 | COc1cc(/C=C/C2=CC(C)(C)NC(=S)N2)cc(OC)c1OC | -5.13%
8 | Cc1ccc(S(=O)(=O)Nc2ccc(F)c(S(=O)(=O)N3CCOCC3)c2)cc1 | -0.06%
9 | O=C(NCc1cccc(Cl)c1)C1CCC(=O)N(C2CC2)C1 (centres undefined) | 1.48%
10 | CCOC(=O)C1CCN(C(=O)Cc2c(C(=O)O)[nH]c3ccccc23)CC1 | 3.52%
11 | Cc1nc2c(-c3ccccc3)c(C)[nH]n2c(=O)c1Cl | 47.5% (active)
12 | CC(=O)Nc1ccc(-c2nc3ccccc3o2)cc1 | 60.6% (active)
13 | O=C1NC(=O)C(c2ccc(Cl)cc2)N1 (centres undefined) | 3.68%
14 | CCCNC(=O)c1c(N)n(-c2ccc(S(N)(=O)=O)cc2)c2nc3ccccc3nc12 | 102% (active)
15 | CC(=O)c1ccc(N2CCN(CC(O)c3ccccc3)CC2)cc1 (centres undefined) | -0.54%
16 | Cc1cc(=O)oc2c(C)c(OC(C)C(=O)NC3CCN(Cc4ccccc4)CC3)ccc12 (centres undefined) | 14.6%
17 | COc1ccc(Cc2cc(-c3ccc(F)cc3)n[nH]c2=O)cc1 | -0.22%
18 | N#Cc1c(N)nc2c(c1N)CC(C(F)(F)F)O2 (centres undefined) | 0.26%
19 | O=S(=O)(c1ccc(Cl)s1)N1CCC2(CC1)OCCO2 | 0.69%
20 | COc1ccc(NC(=O)C2Cc3c(-c4ccc5c(c4)OCO5)ccnc3O2)cn1 (centres undefined) | 64.8% (active)
21 | Cc1ccc(C(CNC(=O)Nc2cccc(C)c2)N2CCN(C)CC2)cc1 (centres undefined) | 2.29%
22 | CCN(CC)S(=O)(=O)c1ccc(-c2cn3ccc(C)cc3n2)cc1 | 140% (active)

Row | SMILES | inhibition
23 | O=[N+]([O-])c1cnc2ccc3ccccc3c2c1 | 1.36%
24 | CC(C)n1c(CN2CCN(Cc3ccccc3)CC2)nc2ccccc21 | 3.41%
25 | Cc1c(NC(=O)c2cc(-c3ccc(Cl)s3)nc3ccccc23)c(=O)n(-c2ccccc2)n1C | 13%
26 | CCOC(=O)c1c(C)[nH]c(C(=O)COc2ccc3c(c2)OCO3)c1C | 6.18%
27 | CN(Cc1ccccc1Cl)C(=O)C1CCC(=O)N(CCc2cccc(F)c2)C1 (centres undefined) | -0.04%
28 | COc1ccccc1NC(=O)COc1ccc(C(=O)OCC(=O)N(C(C)C)C(C)C)cc1OC | 33.2% (active)
29 | CCCc1nc2oc3c(OCC)ncnc3c2c2c1COC(C)(C)C2 | -1.08%
30 | COc1ccc(-c2cc(C(=O)NCCCN3CCOCC3)no2)cc1 | 3.9%
31 | CCOC(=O)c1cc(C)sc1NC(=O)C1CCC1 | 4.25%
32 | N#CC1(NC(=O)COc2ccc3oc4ccccc4c3c2)CCCCC1 | -0.49%
33 | O=C(NC(=S)Nc1ccccc1C(=O)O)c1ccc(-c2ccc(Br)cc2)o1 | 10.4%
34 | O=C(O)/C=C/c1cn(-c2ccccc2)nc1-c1cccs1 | 57.3% (active)
35 | Cc1nc(=O)c(-c2ccccc2)c(C)n1-c1ccc(Br)cc1 | 2.14%
36 | CCOC(=O)c1cnc(COc2ccccc2Cl)[nH]c1=O | 3.61%
37 | C[C@@H]1CN([C@H](C)CO)S(=O)(=O)c2ccc(C#CC3CCCCC3)cc2O[C@H]1CN(C)C(=O)Cc1ccncc1 | -2.18%
38 | CCc1cc(C(c2ccccc2OC)N2CCOCC2)c(NC(=O)c2ccccc2)s1 (centres undefined) | -1.6%
39 | COc1ccc(CNC(=O)c2cc(=O)c3c(C)cc(C)cc3o2)cc1 | -0.13%
40 | COc1ccc(C(=O)C2CCCN(C(=O)c3cnsn3)C2)c(C)c1 (centres undefined) | 2.56%
41 | CCOC(=O)C1CCN(C(=O)COc2cccc3ccccc23)CC1 | -4.37%
42 | CC(C)(C)n1nnc(CCc2nnn(C(C)(C)C)n2)n1 | 2.81%
43 | O=C(Nc1cccnc1)c1noc2c1CCCCC2 | 1.31%
44 | CN(C)CCCn1c(N)c(C#N)c2nc(C#N)c(C#N)nc21 | 61.1% (active)

Row | SMILES | inhibition
45 | Cc1ccc(-c2nn(-c3cccc(F)c3)cc2CNCCc2ccncc2)o1 | 3.67%
46 | CCOC(=O)c1[nH]c2ccc(OC)cc2c1NC(=O)CCN1CCN(Cc2ccccc2)CC1 | 49.8% (active)
47 | O=C1OCC2=C1C(c1ccccc1)CC(=O)N2c1cccc(F)c1 (centres undefined) | -3.03%
48 | C=CCOc1cccc(CNCc2cccnc2)c1 | -1.51%
49 | CCOC(=O)N1CCN(Cc2nc3cc(NC(=O)CC)ccc3n2CC)CC1 | 0.91%
50 | O=C(O)c1ccc(-n2nc(-c3ccccc3)c3ccccc3c2=O)cc1 | 2.23%
51 | C=CCC1(C(=O)N(C)Cc2ccccc2)CCN(C(=O)OC(C)(C)C)CC1 | -0.41%
52 | Cc1ccc(OCC(=O)NC(C)c2ccccc2)c([N+](=O)[O-])n1 (centres undefined) | -3.72%
53 | CCOc1ccc2nc(NCCNS(=O)(=O)c3ccccc3)c(C#N)cc2c1 | 40.1% (active)
54 | Cc1ccc(-c2ccnc3nc(Sc4ncc(C(F)(F)F)cc4Cl)nn23)cc1 | 25.2%
55 | C[C@H]1CN([C@@H](C)CO)C(=O)c2cc(-c3cccc(F)c3)cnc2O[C@@H]1CN(C)S(C)(=O)=O | 2.59%
56 | O=C(CN1CCN(C2CCS(=O)(=O)C2)CC1)N1N=C(c2ccc(Cl)cc2)CC1c1ccco1 (centres undefined) | -0.95%
57 | CCn1c(SCC(=O)Nc2nc(C)cs2)nnc1C(C)NC(=O)c1ccccc1 (centres undefined) | 0.82%
58 | COCCCNC(=O)CCc1nc2cccnc2n1Cc1ccc(OC)cc1 | -2.9%
59 | CCc1c(C)c2ccc(OC3CCCCC3=O)cc2oc1=O (centres undefined) | 90.5% (active)
60 | C=CCC(CC=C)(C(N)=O)c1ccccc1 | -1.04%
61 | COc1ccc(CNC(=O)c2ccc(NS(=O)(=O)c3ccc4[nH]c(=O)[nH]c4c3)cc2)cc1OC | -1.09%
62 | CCOc1cc(-c2noc(CCC(=O)N3CCOCC3)n2)ccc1OC | 1.37%
63 | CC/C(=N/Nc1ccccc1)c1cnnc(SC)n1 | 0.39%
64 | COc1cccc(NC(=O)CC(c2ccc(OC(C)C)cc2)c2ccccc2OC)c1 (centres undefined) | 1.51%
